Source: PubChem BioAssay (NCI)
The panel holds about 83,000 compounds, 20% with a hit somewhere; the sample as a whole holds those more often.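 The test compound was applied at a single concentration to cells in 96-well plates for 48 hours, and percent growth was recorded.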 Values without a mark were called inactive. Calls of active or inactive are those of the source. The calls were made as follows: active = growth percent below 10; inactive = the rest.

Experiments:
Test in all cases: NCI-60 one-dose screen, 48 h (100 = growth as untreated, 0 = no growth, -100 = all killed)
[1] = system: NCI-H226 lung; settings: 10 µM
[2] = system: NCI-H322M lung; settings: 10 µM
[3] = system: HOP-62 NSCLC; settings: 10 µM
[4] = system: NCI-H460 lung; settings: 10 µM
[5] = system: NCI-H522 lung; settings: 10 µM
[6] = system: A549/ATCC NSCLC; settings: 10 µM
[7] = system: DU-145 prostate; settings: 10 µM
[8] = system: K-562 leukemia; settings: 10 µM
[9] = system: SF-539 CNS; settings: 10 µM
[10] = system: M14 melanoma; settings: 10 µM
[11] = system: HCT-15 colon; settings: 10 µM
[12] = system: HT29 colon; settings: 10 µM
[13] = system: SNB-75 CNS; settings: 10 µM
[14] = system: SNB-19 CNS; settings: 10 µM
[15] = system: U251 CNS; settings: 10 µM
[16] = system: MOLT-4 leukemia; settings: 10 µM
[17] = system: SR leukemia; settings: 10 µM
[18] = system: RPMI-8226 leukemia; settings: 10 µM
[19] = system: SK-OV-3 ovarian; settings: 10 µM
[20] = system: MDA-MB-468 breast; settings: 10 µM unless noted

Compound | growth [1] | growth [2] [%] | growth [3] | growth [4] | growth [5] | growth [6] | growth [7] | growth [8] | growth [9] | growth [10] | growth [11] | growth [12] | growth [13] | growth [14] | growth [15] | growth [16] | growth [17] | growth [18] | growth [19] | growth [20]
COc1cc(-c2nc3ccc(C)cc3[nH]2)ccc1OCc1nnc(-c2ccccc2Br)o1 | 65.3% | 87.3 | 73.7% | 72.8% | 64% | 65.1% | 80.7% | 55.8% | 24.4% | 71.2% | 36.4% | 20% | 112% | 73.9% | 57.7% | 41.2% | 59.1% | 30.1% | 75.1% | 61.6%
O=C(c1ccc(F)cc1)C(c1c[nH]c2ccccc12)c1c[nH]c2ccccc12 | 36.5% | 90.5 | 91.5% | 33.9% | 50.7% | 91.7% | 33.5% | 5.35% (active) | 88% | 74.7% | 7.29% (active) | 30.8% | 79.1% | 92.6% | 74.8% | 26.6% | 10.5% | 18.9% | 99.9% | 23.1%
C#CCOc1cc(N(CC)CC)ccc1C(C(=O)NC(C)(C)C)N(C(=O)C1CCc2cc(F)ccc2O1)c1ccc(F)cc1F (stereo not given) | 42.9% | 81.6 | 51.6% | 26.4% | 30.7% | 37.5% | 50.1% | 18.3% | 55.9% | 43.3% | 34.9% | 58.3% | 64.4% | 39.8% | 27.1% | 6.84% (active) | 26.6% | 25.6% | 46.8% | 20.9%
COc1ccc(OC)c(-n2cc(C#N)c(N)c2C(=O)c2ccc(Cl)cc2Cl)c1 | 51.3% | 76.8 | 49.3% | 32.9% | 7.18% (active) | 51.9% | 65.6% | 14.1% | 25.6% | 23.5% | 21.6% | 4.43% (active) | -7.62% (active) | 45.5% | 24.6% | 29.8% | 13.7% | 39% | 49.7% | 19.8%
Cc1ccc(S(=O)(=O)N2CCN(S(=O)(=O)c3oc(-c4ccccc4)nc3C#N)CC2)cc1 | 69.2% | 84.8 | 100% | 76.2% | 64.1% | 74.7% | 85.6% | 66.1% | 101% | 84.8% | 82.5% | 80.2% | 92.6% | 78.6% | 84.4% | 56.8% | 31.4% | 74.7% | 87.9% | 66.2%
C#C[C@]1(O)CC[C@H]2[C@@H]3CC=C4c5sc(Nc6cc(C)cc(C)n6)nc5CC[C@]4(C)[C@H]3CC[C@@]21C | 13.8% | 14.7 | 6.05% (active) | -34.3% (active) | -79.9% (active) | 9.23% (active) | 12.9% | 4.71% (active) | -66% (active) | -42.1% (active) | -69.5% (active) | -74.2% (active) | 33.9% | -39.1% (active) | -58.9% (active) | 1.29% (active) | 3.1% (active) | -16% (active) | -62.4% (active) | -39.3% (active)
O=C(c1ccc(Cl)cc1)C(c1c[nH]c2ccccc12)c1c[nH]c2ccccc12 | -50.8% (active) | 38.1 | 16% | -53.5% (active) | -82.6% (active) | 4.91% (active) | -91.7% (active) | 0.546% (active) | -94.2% (active) | -71% (active) | -63.9% (active) | -71.1% (active) | 31.9% | 22.4% | -89.1% (active) | -1.68% (active) | -12.2% (active) | -27.9% (active) | 57.2% | -71.1% (active)
